# GLP1R ag = GLP-1 receptor (human) agonism; P43220; HEK293 GLP-1R CRE-luciferase, luminescence, 4-6 h; cells express a hypersensitive GLP-1R form; Potency, µM (titrated, usually from 45.6 µM), for the others: at the top dose activation, actives largely listed as activators; actives 0.007% (n = 380,000); AID 624172; further: potency means the concentration at half of the fitted maximal effect; % of control where 0% means no effect
# GLP-1R inv ag = inverse agonists of human GLP-1 receptor | Potency, µM (top dose mostly 38.3 µM), for inactives: at the top dose activity change, negative = inhibition, hits mostly inhibitors | AID 624417 | HEK293 GLP-1R CRE-luciferase, luminescence, 24 h; GLP-1R form is constitutively active | P43220 | actives 1.6% (n = 410,000); further: potency means the concentration at half of the fitted maximal effect; on the % scale 0 is the no-effect control and ±100 the full control effect; nearly all actives have a fitted effect of over 55% in size
#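 GLP-1R inverse agonism mode: basal reporter luminescence in engineered HEK293 cells measured after one day of compound exposure at 37 deg C, with a 12 min room-temperature detection step.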
# PTHR1 agonist = activates the human parathyroid hormone receptor PTHR1. Q03431. HEK293 GP2 PTHR1 cells, GloSensor cAMP luminescence, 1 h. Potency, µM (doses to about 115 µM), without a hit: at the top dose activation, actives largely listed as activators. actives 0.075% (n = 410,000); further: potency means the concentration at half of the fitted maximal effect; nearly all actives have a fitted effect of over 55% in size
#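 HEK-293-derived GP2 cells expressing PTHR1 and a GloSensor cAMP reporter, 3,000/well, plated overnight, given luciferin plus IBMX (each 0.5 mM as added) for 1 h at 37 °C, then compound for 1 h at 37 °C. Luminescence was read after 15 min at room temperature.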
# mIDH1 inhibitor = human IDH1 R132H inhibition. O75874. actives 0.093% (n = 390,000). IDH1-R132H enzyme, NADPH consumption, diaphorase/resazurin fluorescence. Potency, µM (titrated, usually from 76.6 µM), without a hit: top-dose activity change, negative = inhibition, most hits filed as inhibitors; further: potency means the concentration at half of the fitted maximal effect; on the % scale 0 is the no-effect control and ±100 the full control effect; nearly all actives have a fitted effect of over 65% in size
# Target sequence (O75874 whole entry R132H, stated change not applied): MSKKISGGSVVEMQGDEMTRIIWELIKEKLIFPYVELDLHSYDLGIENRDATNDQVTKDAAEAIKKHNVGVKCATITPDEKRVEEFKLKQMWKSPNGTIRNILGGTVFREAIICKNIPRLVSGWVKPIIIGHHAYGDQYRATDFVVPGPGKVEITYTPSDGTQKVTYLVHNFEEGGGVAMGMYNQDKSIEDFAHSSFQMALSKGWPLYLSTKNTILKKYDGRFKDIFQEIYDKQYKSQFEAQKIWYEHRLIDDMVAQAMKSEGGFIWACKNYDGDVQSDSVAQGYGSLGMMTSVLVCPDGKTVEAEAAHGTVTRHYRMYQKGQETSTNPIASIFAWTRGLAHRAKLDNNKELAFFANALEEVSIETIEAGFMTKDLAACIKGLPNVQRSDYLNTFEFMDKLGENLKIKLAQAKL
#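 IDH1-R132H (0.5 ug/mL) preincubated 30 min with compound, then NADPH (0.016 mM) and alpha-KG (2 mM) added; 80 min at RT, pH 7.5. Remaining NADPH coupled via diaphorase/resazurin to fluorescence (540/590 nm); concentration-response curves normalized to no-enzyme control.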
# GLP1R cytotox = cytotoxicity counter-screen for GLP-1 receptor inverse agonists; actives 0.13% (n = 410,000); HEK293 cAMP-luciferase reporter cells, luminescence, 24 h; AID 624418; Potency, µM (top dose mostly 38.3 µM), for the others: at the top dose activity change, negative = inhibition, hits mostly inhibitors;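 further: loss of luciferase light is scored as toxicity; potency means the concentration at half of the fitted maximal effect; on the % scale 0 is the no-effect control and ±100 the full control effect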
#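 Luminescence readout: signal drop marks cytotoxicity. Plated cells grew 12 h at 37 °C, 5% CO2, received 23 nL compound for 24 h, then got luciferase reagent, read after 12 min at RT.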
# LDHA inh = blocks human lactate dehydrogenase A; P00338; AID 1347041; activity change, % (values are at about 110 or 230 µM); purified LDHA, NADH/diaphorase-resazurin fluorescence; hits give low values; actives 0.15% (n = 480,000); in the data active means activity change below about -30%; inconclusive means mostly about -25% to -30%;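 further: plate controls were DMSO wells for no effect and wells without enzyme for full effect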
#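 Human LDH5 (2 nM) was incubated with 0.06 mM NADH and 0.2 mM pyruvate for 5 min at room temperature in Tris pH 7.4. Remaining NADH was coupled through diaphorase/resazurin, and resorufin fluorescence was read at 0 and 20 min.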
# An asterisk follows results filed as active; i = inactive; ? = inconclusive; . = no result shown; [ ] = remark or other dose. A selection: hits, their analogues and other compounds. The true share with any hit is near 1.7%. Unless noted, the call rests on the fitted dose curve; in most records, active means well fitted curve in the direction sought with a large enough effect; inconclusive means small, poorly fitted or top-dose-only effect, or another doubt; inactive means no such curve, though single readings can be large; an effect the other way counts as inactive or inconclusive.
SMILES,GLP1R ag,GLP-1R inv ag,PTHR1 agonist,mIDH1 inhibitor,GLP1R cytotox,LDHA inh
CN1CCN(S(=O)(=O)c2ccc(NC(=O)Nc3cccc(Cl)c3)cc2)CC1,-11.9%,?,-31.8%[57.5 µM],20.2%,-29.7%,-3.0
CC1(C(=O)NCc2ccco2)Cc2c(-c3cccc(C(F)(F)F)c3)ccnc2O1 (stereo unspecified),16.1%,2.24µM*,-12.6%,.,?,-0.4
CN(C)CCC=C1c2ccccc2C=Cc2ccccc21,2.5%,?,-7.9%,-3.8%,?,3.1
Cc1cccc2sc(N(CCCN(C)C)C(=O)CN3C(=O)c4ccccc4C3=O)nc12,10.6%,15.9%,6.3%,2.8%,?,-5.5
CCOc1ccc(NC(=S)N(Cc2ccc(Cl)cc2)Cc2ccco2)cc1,-2.9%,11.2µM*,-8.7%,3.2%,-17.3%,-3.5
CC1(c2ccccc2)NC(=O)N(CC(=O)Nc2ccc(Cl)c(S(=O)(=O)N3CCCCC3)c2)C1=O (stereo unspecified),0.7%,?,-96.4%,8.3%,-4.5%,-1.8
CCOc1ccc(CNc2ccccc2)cc1,.,.,.,.,.,18.1
CC(C)Cc1nc2ccccc2n1CCc1ccccc1,17.5%,12.6µM*,i,1.6%,?,-8.8
O=C(NCc1ccc(F)cc1)C1CCN(S(=O)(=O)c2ccc(Br)s2)CC1,6.1%,10µM*,-13.1%,-2.1%,-6.8%,-4.4
COc1ccccc1NC(=O)N(Cc1ccccc1)c1ccccn1,0.9%,7.08µM*,-15.3%[57.5 µM],12.2%,13.4%,-7.1
COc1cc(OC)c(C2=CCN(C(=O)C(C)Oc3ccc(Br)cc3)CC2)c(OC)c1 (stereo unspecified),.,.,.,.,.,1.5
O=C(CSc1nnc(-c2cccc([S+](=O)([O-])N3CCCC3)c2)n1-c1ccccc1)Nc1ccccc1F,.,.,.,.,.,-1.9
CCc1ccccc1N(C)S(=O)(=O)c1ccc2[nH]cc(C(=O)O)c(=O)c2c1,-3.1%,5.9%[7.66 µM],-1.5%,2.5%,-0.6%[7.66 µM],-41.5*
CC(NCC(=O)Nc1ccccc1C(=O)NC1CC1)c1cccs1 (stereo unspecified),17.8%,12.8%,i,3.8%,-7.6%,-4.8
COc1ccc(/C=C/c2onc(C)c2S(=O)(=O)N2CCC(C(=O)N3CCCCCC3)CC2)cc1,1.8%,5.01µM*,-5.4%,-5.3%,17.7%,-1.8
Cc1ccccc1NC(=O)c1ccc(F)c(S(=O)(=O)NCC2CCCO2)c1 (stereo unspecified),-5.9%,-11.7%,-9.1%,-9.1%,-1.3%,-20.0
CCC(C)NC(=O)CCc1ccc(C#N)cc1 (stereo unspecified),.,.,.,.,.,-1.7
Cc1ccc(-c2nc3ccccc3s2)cc1S(=O)(=O)N1CCCCC1,.,.,.,.,.,-4.5
C=C(C)COc1ccc(-c2ncncc2Oc2ccc(OC)cc2)c(O)c1,-1.0%,10µM*,-45.6%,-1.4%,29.6%,6.0
CC(C)(Oc1ccc(F)cc1F)C(=O)Nc1cc(C(C)(C)C)on1,.,.,.,.,.,32.3
Cc1ccc(N2C(=O)NC(NC(=O)C3CC3)(C(F)(F)F)C2=O)cc1 (stereo unspecified),-1.6%,-12.2%,-21.8%,8.6%,-4.6%,-11.1
O=C(/C=C/Nc1ccccc1)c1ccc(Cl)cc1Cl,-4.3%,11.2µM*,i,6.4%,9.5%,2.5
CC(Oc1ccc2ccc(=O)oc2c1)C(=O)NC(N)=O (stereo unspecified),.,.,.,.,.,-1.4
COc1ccc(C(=O)Nc2nc(-c3ccc(Br)s3)ns2)cc1,.,.,.,.,.,-30.3*
CN(CCOc1ccccc1)CC(O)COc1ccccc1 (stereo unspecified),8.7%,?,-6.2%,0.9%,-23.1%,-9.0
SMILES,GLP1R ag,GLP-1R inv ag,PTHR1 agonist,mIDH1 inhibitor,GLP1R cytotox,LDHA inh
O=C(CN1CCN(C(=O)c2cc(-c3ccncc3)nc3ccccc23)CC1)N1CCOCC1,.,.,.,.,.,3.6
COc1ccccc1NC(=O)CSc1n[nH]c(Cc2ccccc2)n1,7.7%,-21.7%,-6.7%,2.7%,-6.6%,2.1
O=S1(=O)c2ccccc2OC(COCc2ccccc2)CN1Cc1ccccc1 (stereo unspecified),-2.0%,?,-14.1%,6.7%,5.5%,-1.4
O=C(C[n+]1ccc(Cl)c2ccc(Cl)cc21)c1ccc(F)cc1,.,.,.,.,.,-1.9
Cc1ccnc(SCc2ccc(F)cc2)n1,.,.,.,.,.,-0.7
NCCNC[C@@H]1COC2(CCCCCCCCCCC2)O1,16.8%,5.01µM*,-16.8%,1.1%,-28.8%,-3.2
COC(=O)N/N=C/c1cn(CC(C)COc2ccccc2)c2ccccc12 (stereo unspecified),-6.9%,10µM*,-4.5%,-0.6%,-26.9%,5.5
C=C(C)COc1ccc(-c2n[nH]c(C)c2Oc2ccccc2OC)c(O)c1,-17.0%,7.94µM*,-24.1%[57.5 µM],-1.8%,-7.7%,-1.4
CC(C)(Oc1ccc(Cl)cc1)C(=O)NCC(c1ccco1)N1CCCCC1 (stereo unspecified),-1.8%,8.91µM*,-11.2%,2.9%,6.1%,-5.8
C[C@H](CO)N1C[C@H](C)[C@@H](CN(C)S(=O)(=O)c2ccccc2)OCCCC[C@H](C)Oc2ccc(NC(=O)CCC(F)(F)F)cc2C1=O,-1.9%,-0.4%,-20.2%,-5.2%,-6.4%,2.9
COC(=O)CC1C(=O)NCCN1S(=O)(=O)c1ccc(Br)cc1 (stereo unspecified),.,.,.,.,.,10.9
COc1nc(NCc2ccco2)nc(NC2CCCCC2)n1,27.5%,?,-2.3%[57.5 µM],3.8%,-0.5%,2.8
COc1cc(CNC(=O)Nc2ccc(C)c(F)c2)ccn1,.,.,.,.,.,-16.3
Cc1ccc(NC(=O)/C=C/c2ccco2)cc1S(=O)(=O)N1CCCCCC1,9.6%,10µM*,-37.0%,-16.1%,-19.1%,-6.1
CC(C)(C)Cc1c(-c2ccc(Cl)cc2)nc2ccc(Cl)cn12,-1.9%,?,-52.2%,-0.4%,0.3%,1.7
CCCc1sc(C(=O)N2CCCCCC2)cc1Br,.,.,.,.,.,-1.1
CC(Sc1ccc(C#N)cc1)C(=O)NC1CCCC1 (stereo unspecified),.,.,.,.,.,-3.4
CCN(CC)c1ccc2nc3ccccc3[n+](CC)c2c1,-1.5%,?,-31.2%,12.2%,11.2µM*,19.0
Cc1ccccc1-c1nc(C#N)c(NCC(C)C)o1,.,.,.,.,.,2.3
NC(=S)Nc1nc2ccccc2s1,7.9%,4.47µM*,-11.1%,1.8%,?,-6.0
C=C(C)COc1ccc(-c2[nH]ncc2-c2ccc(OC)cc2)c(O)c1,0.9%,11.2µM*,i,3.1%,-15.4%,-3.1

# Screening results (PubChem BioAssay)
